What all share (assay): NCI-60 one-dose screen, 48 h (100 = growth as untreated, 0 = no growth, -100 = all killed)
Common to all, as to details: 10 µM unless noted

For assay [1], the system named is NCI-H23 lung.
For assay [2], the system named is NCI-H226 lung.
For assay [3], the system named is NCI-H322M lung.
Assay [4] has as its system HOP-62 NSCLC.
Assay [5] relates to NCI-H460 lung.
Assay [6] concerns HOP-92 NSCLC.
The subject of assay [7] is NCI-H522 lung.
The test system of assay [8] is A549/ATCC NSCLC.
The test system of assay [9] is 786-0 renal.
Assay [10] concerns COLO 205 colon.

SMILES strings stand for the structures. Compounds without any hit were thinned out: in the full panel of roughly 83,000, 20% have a hit.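 How to read the values: 0–100, growth inhibition (40 = 60% inhibited); 0, no net growth; -100 to 0, cell death (-40 = 40% of starting cells died; -100 = all dead).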 Calls of active or inactive are those of the source. The calls were made as follows: active = growth percent below 10; inactive = the rest.

In the case of `CCN(CC)c1ccc2cc(C(Nc3ccc(Br)c(C(F)(F)F)c3)c3nnnn3C(C)(C)C)c(=O)oc2c1` (stereo not given), the growth in [1] was 100% (inactive); in assay [2] it was 86.1% (inactive); in assay [3] it was 99.6% (inactive); in assay [4], 94% (inactive); in assay [5] it was 91.9% (inactive); in assay [6] it was 87.5% (inactive). Also, the growth in assay [7] was 77.9% (inactive); in [8], 86.3% (inactive); in [9], 99.8% (inactive); in assay [10], 101% (inactive).
With `C=C(C)[C@@H]1CC[C@]2(COCCC#N)CC[C@]3(C)[C@H](CC[C@@H]4[C@@](C)(CCCNCCC#N)[C@H](C(=C)C)CC[C@]43C)[C@@H]12`, the growth is 29% [100 µM] (inactive) in assay [1]; 42.6% [100 µM] (inactive) in assay [2]; 72.2% [100 µM] (inactive) in assay [3]; 77.8% [100 µM] (inactive) in assay [4]; 9.8% [100 µM] (active) in assay [5]; -14.6% [100 µM] (active) in [6]. Besides, the growth in [7] is -6.77% [100 µM] (active); in assay [8] it was 50.4% [100 µM] (inactive); in assay [9] it was 16.1% [100 µM] (inactive); in assay [10], 11.3% [100 µM] (inactive).
Regarding `COc1cc(C)cc2oc3oc(=O)c(-c4nc5ccccc5s4)cc3c(=O)c12`, the growth in assay [1] is 96.9% (inactive); in assay [2], 87.5% (inactive); in assay [3] it was 90% (inactive); in assay [4] it was 91.6% (inactive); in assay [5], 84.1% (inactive); in assay [6], 76.1% (inactive). Also, the growth in [7] was 95.7% (inactive); in assay [8] it was 109% (inactive); in [9], 105% (inactive); in assay [10], 110% (inactive).
Turning to `C#CCNC(=O)CC[C@@H](C)[C@H]1CC[C@H]2[C@@H]3CC[C@@H]4CC(=O)CC[C@]4(C)[C@H]3CC[C@]12C`, the growth in assay [1] is -27.5% [100 µM] (active); in assay [2], -63.7% [100 µM] (active); in assay [3] it was -5.44% [100 µM] (active); in [4], -56.3% [100 µM] (active); in assay [5], -55.5% [100 µM] (active); in assay [6], -71.6% [100 µM] (active). In addition, the growth in [7] was -63.8% [100 µM] (active); in assay [8] it was 6.94% [100 µM] (active); in [9], -71.9% [100 µM] (active); in [10] it was -70.9% [100 µM] (active).
In the case of `CC(C)OC(=O)Nc1cc(F)ccc1F`, the growth in assay [1] was 92.9% (inactive); in assay [2] it was 90.9% (inactive); in assay [3] it was 90.8% (inactive); in assay [4], 101% (inactive); in assay [5], 106% (inactive); in assay [6] it was 99.6% (inactive). Besides, the growth is 99.8% (inactive) in assay [7], 99.7% (inactive) in assay [8], 103% (inactive) in assay [9] and 105% (inactive) in [10].
Take `CC(C)CSc1ncnc2nc[nH]c12`: the growth is 94.7% (inactive) in [1]; 85.2% (inactive) in assay [2]; 103% (inactive) in assay [3]; 95.9% (inactive) in assay [4]; 96.9% (inactive) in assay [5]; 68.8% (inactive) in [6]. Moreover, the growth in [7] is 88% (inactive); in [8] it was 103% (inactive); in assay [9] it was 93.8% (inactive); in assay [10] it was 101% (inactive).
For the compound `Cc1c(Cn2cc(COc3ccc(Br)cc3)nn2)c(C)c(Cn2cc(COc3ccc(Br)cc3)nn2)c(C)c1Cn1cc(COc2ccc(Br)cc2)nn1`, the growth in [1] was 98.7% (inactive); in assay [2], 88.2% (inactive); in assay [3], 108% (inactive); in [4], 84% (inactive); in assay [5], 102% (inactive); in assay [6] it was 93.7% (inactive). Besides, the growth in assay [7] was -30.4% (active); in [8], 83.4% (inactive); in assay [9], 95.2% (inactive); in assay [10], 84.6% (inactive).
`CCN(CC)c1ccc2cc(C(Nc3ccc(C)cc3)c3nnnn3C(C)(C)C)c(=O)oc2c1` (stereo not given): the growth in assay [1] is 95.1% (inactive); in assay [2], 85% (inactive); in assay [3] it was 103% (inactive); in assay [4] it was 103% (inactive); in assay [5], 91.9% (inactive); in assay [6] it was 81% (inactive). In addition, the growth was 82.8% (inactive) in [7], 85.4% (inactive) in assay [8], 96% (inactive) in [9] and 110% (inactive) in assay [10].
For `O=C1Nc2ccccc2/C1=C/C(=O)c1ccc(N2CCOCC2)cc1`, the growth in assay [1] is 87.4% (inactive); in [2], 100% (inactive); in [3], 104% (inactive); in assay [4] it was 100% (inactive); in assay [5], 101% (inactive); in [6], 71.9% (inactive). The growth in assay [7] is 35.7% (inactive); in [8], 96% (inactive); in assay [9] it was 94.1% (inactive); in assay [10] it was 101% (inactive).
`Cc1nc(-c2ccccc2)sc1CC#N`: the growth was 106% (inactive) in assay [1]; 93.1% (inactive) in assay [2]; 101% (inactive) in assay [3]; 102% (inactive) in assay [4]; 103% (inactive) in [5]; 99.2% (inactive) in [6]. Besides, the growth was 94.6% (inactive) in assay [7], 100% (inactive) in [8], 104% (inactive) in assay [9] and 122% (inactive) in assay [10].
Take `Cn1cc(-c2noc(C(=O)c3cn(C)c4ncc(Br)cc34)n2)c2ccccc21`: the growth in assay [1] was 97.7% (inactive); in [2], 99.3% (inactive); in [3], 91% (inactive); in [4], 102% (inactive); in assay [5] it was 99.8% (inactive); in assay [6] it was 37.6% (inactive). The growth in assay [7] is 91.6% (inactive); in [8], 99.3% (inactive); in [9], 91.3% (inactive); in [10] it was 107% (inactive).
As for `Cc1ccc(Cn2c(O)c(N=NC(=O)c3ccc(S(N)(=O)=O)cc3)c3ccccc32)cc1`, the growth is 101% (inactive) in [1]; 93.9% (inactive) in assay [2]; 99.1% (inactive) in [3]; 106% (inactive) in assay [4]; 104% (inactive) in assay [5]; 106% (inactive) in assay [6]. Moreover, the growth was 97.3% (inactive) in assay [7], 93.8% (inactive) in assay [8], 105% (inactive) in [9] and 115% (inactive) in assay [10].
As for `O=S(=O)(NCCNc1nccc(-c2c(-c3cccc(F)c3)nc3occn23)n1)c1ccc(C(F)(F)F)cc1`, the growth in assay [1] is 98.5% (inactive); in assay [2] it was 84.2% (inactive); in [3], 89.3% (inactive); in [4] it was 85.1% (inactive); in [5] it was 98.9% (inactive); in assay [6] it was 77.5% (inactive). For the same compound, the growth in assay [7] was 74.4% (inactive); in assay [8], 70% (inactive); in assay [9], 78.7% (inactive); in [10], 96% (inactive).
For `COCc1nc2ccccc2[nH]1`, the growth in [1] is 103% (inactive); in assay [2], 100% (inactive); in assay [3], 100% (inactive); in assay [4], 105% (inactive); in [5], 106% (inactive); in assay [6] it was 100% (inactive). Also, the growth was 96.3% (inactive) in assay [7], 100% (inactive) in assay [8], 99.4% (inactive) in assay [9] and 109% (inactive) in assay [10].
For the compound `C[C@H]1[C@H](C)CC[C@]2(C(=O)N3CCN(C)CC3)CC[C@]3(C)C(=CC[C@@H]4[C@@]5(C)C/C(=C/c6ccco6)C(=O)C(C)(C)[C@@H]5CC[C@]43C)[C@H]12`, the growth was 32.5% [100 µM] (inactive) in [1]; 37.4% [100 µM] (inactive) in assay [2]; 51.6% [100 µM] (inactive) in [3]; 35.8% [100 µM] (inactive) in assay [4]; 6.22% [100 µM] (active) in assay [5]; 56.9% [100 µM] (inactive) in [6]. Further, the growth in assay [7] is 4.91% [100 µM] (active); in assay [8], 24.8% [100 µM] (inactive); in [9] it was 40.6% [100 µM] (inactive); in [10], 40.4% [100 µM] (inactive).
On to `O=C1CC(C(F)(F)F)Cc2nc3ccc(Br)cc3cc21` (stereo not given), for which the growth is 83.3% (inactive) in [1]; 87.6% (inactive) in assay [2]; 78.2% (inactive) in assay [3]; 87.1% (inactive) in [4]; 87.8% (inactive) in assay [5]; 85.8% (inactive) in assay [6]. The growth in [7] was 84.8% (inactive); in assay [8], 91.8% (inactive); in [9] it was 96.4% (inactive); in assay [10], 100% (inactive).
For `COC(=O)c1cc2c(=O)[nH]cc3c2c(n1)CCC3`, the growth is 106% (inactive) in [1]; 112% (inactive) in assay [2]; 108% (inactive) in [3]; 97.4% (inactive) in assay [4]; 101% (inactive) in assay [5]; 76.8% (inactive) in assay [6]. Also, the growth was 102% (inactive) in assay [7], 101% (inactive) in assay [8], 101% (inactive) in [9] and 106% (inactive) in [10].

Source of the values: PubChem BioAssay (NCI).
